The results in this text go back to PubChem BioAssay (NCI).

About 83,000 compounds went through this panel and 20% of them were active in at least one assay; those are over-represented in the sample as a whole.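 The endpoint reported here, percent growth, reads 100 for growth as untreated, 0 for no net growth and -100 for all cells dead.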 Values without a mark were called inactive. Calls of active or inactive are those of the source. The calls were made as follows: active = growth percent below 10; inactive = the rest.

Test systems include SR leukemia; RPMI-8226 leukemia; OVCAR-8 ovarian; OVCAR-5 ovarian; OVCAR-4 ovarian; SK-OV-3 ovarian; IGROV1 ovarian; OVCAR-3 ovarian; HS 578T breast; NCI/ADR-RES ovarian; T-47D breast; BT-549 breast; MDA-MB-435 melanoma; SW-620 colon; MCF7 breast; HCT-116 colon; HCC-2998 colon; KM12 colon; MDA-MB-468 breast.
Common to all, as to experiment: NCI-60 one-dose screen, 48 h (100 = growth as untreated, 0 = no growth, -100 = all killed)
What all share (conditions): 10 µM unless noted

As to `Cc1cccc(-c2nc(Nc3cccc(S(N)(=O)=O)c3)c3ccccc3n2)c1`, the growth in the assay with SR leukemia is 33%; in the assay with RPMI-8226 leukemia, 38.3%; in the assay with OVCAR-8 ovarian, 2.28% (active); in the assay on OVCAR-5 ovarian, 77.2%; in the assay with OVCAR-4 ovarian, 52.3%; with SK-OV-3 ovarian, 102%. Further, the growth was 66.1% with IGROV1 ovarian; 73.4% in the assay with OVCAR-3 ovarian; 76.5% with HS 578T breast; 22.8% in the assay on NCI/ADR-RES ovarian; 36.4% in the assay with T-47D breast; 88.6% with BT-549 breast. In addition, the growth is 46.4% in the assay on MDA-MB-435 melanoma; 67.6% in the assay with SW-620 colon; 33.3% in the assay on MCF7 breast; -5.73% (active) in the assay with HCT-116 colon; -1.53% (active) with HCC-2998 colon; 11.6% in the assay on KM12 colon. Further, the growth with MDA-MB-468 breast was 38.6%.

Turning to `Cc1ccc2c(c1)nc(-c1ccccc1)n2CC(=O)N=Nc1c(O)[nH]c2ccc(Br)cc12`, the growth with SR leukemia is 0.421% (active); in the assay on RPMI-8226 leukemia, -1.7% (active); in the assay on OVCAR-8 ovarian it was -67.2% (active); in the assay on OVCAR-5 ovarian it was -20.2% (active); in the assay on OVCAR-4 ovarian, -49.3% (active); in the assay on SK-OV-3 ovarian it was -32% (active). The growth with IGROV1 ovarian was -78% (active); with OVCAR-3 ovarian it was -75.2% (active); in the assay on HS 578T breast it was -5.01% (active); in the assay with NCI/ADR-RES ovarian, -69.6% (active); in the assay with T-47D breast, -46% (active); in the assay on BT-549 breast it was -72.1% (active). Besides, the growth is -33.4% (active) in the assay on MDA-MB-435 melanoma; 2.54% (active) in the assay with SW-620 colon; -69.7% (active) in the assay on MCF7 breast; -91.7% (active) with HCT-116 colon; -72% (active) in the assay with HCC-2998 colon; -46% (active) with KM12 colon. In addition, the growth in the assay on MDA-MB-468 breast was -78.4% (active).

As for `CCS(=O)(=O)N1CCCC(C(=O)Nc2nc3ccc(NC(=O)c4ccc(F)c(OC)c4F)cc3s2)C1` (stereo not drawn), the growth in the assay with SR leukemia is 27.8%; in the assay on RPMI-8226 leukemia, 30.4%; with OVCAR-8 ovarian, 57.7%; in the assay with OVCAR-5 ovarian, 101%; with OVCAR-4 ovarian, 39.4%; with SK-OV-3 ovarian, 70.2%. In addition, the growth in the assay with IGROV1 ovarian was 80.9%; in the assay on OVCAR-3 ovarian it was 62.3%; in the assay on HS 578T breast it was 47.6%; with NCI/ADR-RES ovarian, 52%; in the assay on T-47D breast, 7.96% (active); in the assay on BT-549 breast, 13.2%. Besides, the growth in the assay on MDA-MB-435 melanoma is 53.8%; with SW-620 colon, 88.7%; with MCF7 breast it was 30.1%; with HCT-116 colon, 41%; in the assay with HCC-2998 colon, 86.9%; in the assay on KM12 colon it was 61.6%. The growth with MDA-MB-468 breast is 7.13% (active).

For the compound `COc1cc2oc(-c3cccc(C(=O)Nc4ccc(Cl)cc4)c3)cc(=O)c2c(OCC(=O)N[C@@H](Cc2ccccc2)C(=O)O)c1OC`, the growth was 104% in the assay with SR leukemia; 101% in the assay with RPMI-8226 leukemia; 106% in the assay with OVCAR-8 ovarian; 101% with OVCAR-5 ovarian; 104% with OVCAR-4 ovarian; 138% in the assay on SK-OV-3 ovarian. For the same compound, the growth was 98% with IGROV1 ovarian; 117% with OVCAR-3 ovarian; 108% in the assay with HS 578T breast; 104% in the assay with NCI/ADR-RES ovarian; 109% in the assay on T-47D breast; 125% with BT-549 breast. Also, the growth is 101% in the assay on MDA-MB-435 melanoma; 99.2% with SW-620 colon; 93.2% in the assay with MCF7 breast; 109% in the assay with HCT-116 colon; 121% in the assay on HCC-2998 colon; 105% with KM12 colon. The growth in the assay with MDA-MB-468 breast was 112%.

`CCN1C(=O)N(CC)C2NNC(Sc3c(C(=O)O)c4ccccc4n(C4CCCC4)c3=O)=NC21` (stereo not drawn): the growth in the assay on SR leukemia is 22.4%; in the assay on RPMI-8226 leukemia, 24.8%; with OVCAR-8 ovarian, 4.93% (active); in the assay with OVCAR-5 ovarian it was 38.4%; in the assay on OVCAR-4 ovarian it was 61.8%; in the assay on SK-OV-3 ovarian, 32.8%. Besides, the growth is 29.6% with IGROV1 ovarian; -32.5% (active) in the assay with OVCAR-3 ovarian; 7.18% (active) in the assay with HS 578T breast; 25.1% in the assay on NCI/ADR-RES ovarian; 61.4% with T-47D breast; 6.1% (active) in the assay with BT-549 breast. Besides, the growth with MDA-MB-435 melanoma was -29.3% (active); with SW-620 colon it was 30.6%; with MCF7 breast, 16.6%; in the assay with HCT-116 colon, 4.07% (active); in the assay on HCC-2998 colon, 26.4%; with KM12 colon, 3.71% (active). Moreover, the growth in the assay with MDA-MB-468 breast is 58.1%.

Turning to `COc1ccc(NC(=O)Cn2c(O)c(N=Nc3ccc(S(N)(=O)=O)cc3)c3ccccc32)cc1`, the growth in the assay with SR leukemia is 83.8%; with RPMI-8226 leukemia, 71.6%; in the assay with OVCAR-8 ovarian, 24.5%; with OVCAR-5 ovarian, 65.9%; in the assay on OVCAR-4 ovarian it was 82.2%; with SK-OV-3 ovarian, 30.3%. In addition, the growth was 34.4% with IGROV1 ovarian; 50.7% with OVCAR-3 ovarian; 80.7% in the assay on HS 578T breast; 93.8% in the assay on NCI/ADR-RES ovarian; 66.5% in the assay with T-47D breast; 15.8% with BT-549 breast. In addition, the growth in the assay on MDA-MB-435 melanoma is 53%; in the assay with SW-620 colon it was 25.2%; in the assay on MCF7 breast, 31.2%; in the assay with HCT-116 colon it was 3.37% (active); in the assay with HCC-2998 colon, 18%; in the assay with KM12 colon, 26.3%. In the assay with MDA-MB-468 breast, the growth is 22.3%.

Take `O=c1[nH]c2ccccc2cc1CSc1cccc(Nc2nccc(-c3ccc4ccccc4c3)n2)c1`: the growth in the assay with SR leukemia was 89.5%; in the assay on RPMI-8226 leukemia, 49.4%; in the assay on OVCAR-8 ovarian, 74.9%; in the assay with OVCAR-5 ovarian, 114%; in the assay on OVCAR-4 ovarian, 69.4%; in the assay with SK-OV-3 ovarian, 115%. The growth was 102% with IGROV1 ovarian; 117% in the assay with OVCAR-3 ovarian; 105% in the assay on HS 578T breast; 51.4% in the assay on NCI/ADR-RES ovarian; 60.9% with T-47D breast; 85.4% in the assay on BT-549 breast. The growth with MDA-MB-435 melanoma is 87.9%; in the assay with SW-620 colon, 105%; in the assay on MCF7 breast, 85.1%; in the assay with HCT-116 colon, 79.7%; in the assay on HCC-2998 colon, 97.3%; in the assay on KM12 colon it was 95.9%. Also, the growth with MDA-MB-468 breast was 80.4%.
